# Results reported in PubChem BioAssay AID1063 (University of Pittsburgh Molecular Library Screening Center, 2008).
# Hit rate of the full screen: of about 200,000 compounds, about 18,000 (9%) were called active. The sample holds actives, similar compounds and a random draw of the others, so the mix is not that of the screen. Rule as the data show it: active = inhibition above about 50%; inactive = the rest.
# Test: Leishmania major promastigote growth inhibition, primary screen (AID 1063);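 also: promastigotes grown with compound for 44 hours at 28 °C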
# Conditions: Leishmania major promastigotes, resazurin fluorescence viability; at 10 µM; active compounds read high
row,Structure (SMILES),inhibition
1,CC(C)(C)NC(=O)c1ccc(Cn2cc(C(F)(F)F)ccc2=O)cc1,-0.17% (inactive)
2,CCn1ccnc1CN1CCCC(C(=O)c2ccc3c4c(cccc24)CC3)C1 (configuration not stated),40% (inactive)
3,O=C(/C=C/c1ccco1)Nc1ccc(Oc2ccccc2)cc1,99.6% (active)
4,C=CCNc1scc(-c2ccccc2)[n+]1CC=C,9.84% (inactive)
5,COc1ccc(CCNC(=O)CSc2nnc3ccc(-c4ccncc4)nn23)cc1,-2.23% (inactive)
6,C=CCN(Cc1nc(-c2cc(OC)c3c(c2)OCO3)oc1C)C1CCS(=O)(=O)C1 (configuration not stated),64.6% (active)
7,O=[N+]([O-])c1c(NCCO)cc(Sc2nc3ccccc3s2)c2nonc12,61.2% (active)
8,CN(CCOc1ccc(Br)cc1)CC(=O)Nc1cccc(S(=O)(=O)NC2=NCCC2)c1,-1.24% (inactive)
9,COC(=O)c1nc(NC(=O)c2ccc(C(C)(C)C)cc2)n[nH]1,-4.46% (inactive)
10,COc1ccc(-c2cc(C(=O)NCCCn3ccnc3)no2)cc1,36.3% (inactive)
11,O=C(CCC(=O)OCc1ccc(Cl)cc1)Nc1ccccc1,-2.39% (inactive)
12,CCOc1ccc(C(=O)NC(=S)Nc2ccc(NC(=O)C(C)C)cc2)cc1[N+](=O)[O-],-7.33% (inactive)
13,COC(=O)c1cn(-c2ccccc2)nc1-c1cccnc1,1.77% (inactive)
14,CCc1cccc(CC)c1NC(=S)NCc1ccc2[nH]c(C)cc2c1,94.4% (active)
15,CCOC(=O)C1=C(C)NC(C)=C(C(=O)OCC)C1c1ccccn1,8.25% (inactive)
16,CCOC(=O)C1CCN(C(=O)C2(NC(=O)Nc3cccc(F)c3)CCCCC2)CC1,-15.2% (inactive)
17,CC(C)(C)n1nc2c(c1NC(=O)c1cc3ccccc3o1)CSC2,1.01% (inactive)
18,COc1ccccc1N1CCN(C(=O)c2cc3c(-c4ccc(Cl)cc4)nn(C)c3s2)CC1,60.4% (active)
19,CCN(CC)S(=O)(=O)c1ccc(Cl)c(NC(=O)c2ccncc2)c1,19.7% (inactive)
20,Cc1ccnc(SCCn2c(N(C)Cc3ccccc3)nc3c2c(=O)n(C)c(=O)n3C)n1,34.8% (inactive)
21,COc1cc(OC)cc(-c2nc3nc(C)c(CCC(=O)NCc4ccco4)c(C)n3n2)c1,2% (inactive)
22,CC1CCCCC1NC(=O)CO/N=C/c1ccc(OC(F)F)cc1 (configuration not stated),13.4% (inactive)
23,COc1ccc(C2C(C#N)=C(N)N(c3ncn[nH]3)C3=C2C(=O)CCC3)cc1 (configuration not stated),-5.04% (inactive)
24,C=C1c2cc(CC)ccc2NC(=O)N1c1ccc(C)cc1,12.2% (inactive)
25,Cc1ccc(Cl)cc1NC(=S)N(CCN(C)C)Cc1cccs1,18.3% (inactive)

row,Structure (SMILES),inhibition
1,Cc1c(-c2nn(C)c(=O)c3ccccc23)oc2ccc(F)cc2c1=O,94.9% (active)
2,O=C(NCCCN1CCN(Cc2ccccc2)CC1)C1CCN(S(=O)(=O)N2CCCC2)CC1,-6.76% (inactive)
3,CCOc1ccc(N2C(=O)Nc3ccccc3C2(O)C(=O)NCc2ccco2)cc1 (configuration not stated),-6.71% (inactive)
4,Cc1noc(C)c1COc1ccc2ccc(=O)oc2c1,-4.27% (inactive)
5,COc1ccccc1-n1ccnc1SCC(=O)NC(C)(C)C,-1.52% (inactive)
6,Cc1ccc2c(=O)oc(N(C)C)nc2c1,7.03% (inactive)
7,COc1ccc(/C(N)=N/OC(=O)Cc2ccccc2)cc1,-6.43% (inactive)
8,Cc1c(CN2CCCCC2)c(O)n(CCO)c(=O)c1C#N,3.34% (inactive)
9,COCC(C)NC(=O)COc1nncc2ccccc12 (configuration not stated),4.91% (inactive)
10,CCn1c(N)c(Br)c(=O)[nH]c1=O,-8.78% (inactive)
11,CN(C)CCNC(=O)/C(=C/c1cccc([N+](=O)[O-])c1)NC(=O)c1ccccc1,68.3% (active)
12,CC1CCCN(CC(O)COCc2ccccc2)C1 (configuration not stated),11% (inactive)
13,Cc1ccc(CN2CCN(Cc3ccccc3-c3ccco3)CC2CCO)o1 (configuration not stated),3.16% (inactive)
14,CC(C)(C)n1ncc2c(=O)n(Cc3ccc(Cl)cc3)cnc21,0.21% (inactive)
15,COc1ccc(C(=O)CSc2nnc(-c3ccco3)o2)cc1,-1.52% (inactive)
16,Cc1ccccc1C(OCCN(C)C)C1CCCCC1 (configuration not stated),18.1% (inactive)
17,O=C(Nc1ccc(N2CCN(C(=O)c3cccs3)CC2)cc1)c1cccnc1Cl,16.4% (inactive)
18,O=S(=O)(NC1CC1)c1ccc2c3c(cccc13)CC2,3.72% (inactive)
19,COC(=O)Cc1ccc(OCC(=O)Nc2ccc(OC(F)(F)F)cc2)cc1,54.1% (active)
20,COc1ccc(NC(=S)NCCN2CCC(C)CC2)cc1,23.9% (inactive)
21,CC(=O)c1ccc(-c2nnc(CCC(=O)N(C)Cc3cnc4ccccn34)o2)s1,-0.67% (inactive)
22,CCOC(=O)N1CCN(C(=S)Nc2ccc(C)cc2C)CC1,-7.01% (inactive)
23,COc1ccc(C)cc1NC(=O)CSc1nnc(CC(=O)Nc2ccccc2F)n1C,-0.88% (inactive)
24,COc1ccc(OCC(=O)Nc2cc(C)c(Cl)cc2OC)c([N+](=O)[O-])c1,0.64% (inactive)
25,CCc1ccc2c(c1)C(c1ccc([N+](=O)[O-])cc1)=NNC(c1ccccc1)=N2,60.2% (active)

row,Structure (SMILES),inhibition
1,O=C(NNC1=C(C(=O)C(F)(F)F)CCC1)c1ccncc1,-0.87% (inactive)
2,Nc1c(C(=O)NCc2ccccc2)nnn1Cc1cccc(Cl)c1,-2.28% (inactive)
3,O=C1/C(=C/c2cccs2)CCC1C1CCCC1 (configuration not stated),-9.7% (inactive)
4,CC(C)(C)NC(=O)NC(=O)COC(=O)Cc1ccc(Cl)cc1Cl,-4.1% (inactive)
5,CCc1ccc(CN2C(=O)c3ccccc3C2C(=O)NCC2CCCO2)cc1 (configuration not stated),5.61% (inactive)
6,O=C(NCc1ccccc1)C1=C[C@H](C2CC2)C[C@H](OCc2ccc(CO)cc2)O1,6.42% (inactive)
7,Cc1ccc(C(C)C)cc1OCCN1CCCC1,92.5% (active)
8,O=C(CN1CCN(c2ccc(O)cc2)CC1)NC1CCCc2ccccc21 (configuration not stated),94.5% (active)
9,CSc1ccc(/C=N/N2CCN(Cc3ccccc3Cl)CC2)cc1,-7.46% (inactive)
10,O=c1c2ccccc2c(-c2ccccc2)nn1-c1ccccn1,-0.99% (inactive)
11,CC(=O)c1cc(C#N)c(N2CC(C)OC(C)C2)nc1C (configuration not stated),-0.03% (inactive)
12,CCOC(=O)C(C)n1nc(-c2ccccc2)c2ccccc2c1=O (configuration not stated),12.5% (inactive)
13,CC(C)C(=O)Nc1ccc2oc(=O)ccc2c1,2.46% (inactive)
14,CCCOc1ccc(Cn2ccnc2)cc1[N+](=O)[O-],85.9% (active)
15,CCCC1NC(=S)NC(C)=C1C(C)=O (configuration not stated),-12.4% (inactive)
16,CC(=O)c1ccc(NC(=O)CSC(=S)N2CCCC2)cc1,-5.47% (inactive)
17,Cn1c(=NC(=O)c2ccc3c(c2)OCCO3)sc2cc(S(C)(=O)=O)ccc21,-9.12% (inactive)
18,CC(=O)c1sc(NC(=O)CCCOc2ccccc2C)nc1C,-7.25% (inactive)
19,NC(N)=N/N=C/c1ccc(OCc2ccc(Cl)cc2Cl)cc1,101% (active)
20,CCc1c(C)nc2cc(-c3cccs3)[nH]n2c1=O,6.8% (inactive)
21,CN(C)c1ccc(CNC23CN4CN(CN(C4)C2)C3)cc1,-1.82% (inactive)
22,Fc1cccc2ncnc(OCc3ccccc3)c12,-9.83% (inactive)
23,O=C(COc1ccc(S(=O)(=O)N2CCCCC2)cc1)NCc1ccccn1,-4.35% (inactive)
24,CC(NCc1nc2ccccc2n1C)C12CC3CC(CC(C3)C1)C2 (configuration not stated),12.4% (inactive)
25,O=[N+]([O-])c1ccc2oc(-c3cccc(O)c3)nc2c1,-1.6% (inactive)

row,Structure (SMILES),inhibition
1,C=Cn1c(C(=O)O)ccc1-c1ccc(OC)cc1,-4.56% (inactive)
2,CCOC(=O)C1CCCN(C(=O)COc2ccc(N(C)S(=O)(=O)c3ccc(C)cc3)cc2)C1 (configuration not stated),27.7% (inactive)
3,COc1ccc(C(CCN(Cc2ccc(OC)c(OC)c2)C(=O)CCl)c2ccccc2)cc1 (configuration not stated),100% (active)
4,CNc1[nH]ncc1[N+](=O)[O-],-7.01% (inactive)
5,N/C(=N/O)c1cccn1Cc1ccccc1[N+](=O)[O-],-1.66% (inactive)
6,O=C(CN1CCSCC1)N/N=C/c1ccc(Cl)cc1,7.06% (inactive)
7,CC(C)(C)CN1CCNC(=O)C1CC(=O)NC1Cc2ccccc2C1 (configuration not stated),-0.33% (inactive)
8,COc1ccc(-n2c(SCC(=O)NCc3cccs3)nnc2-c2ccoc2C)cc1,5.39% (inactive)
9,Cc1ccc(C2NC(C(=O)O)CS2)cc1 (configuration not stated),-9.29% (inactive)
10,O=C(Nc1cccn(Cc2ccccc2Cl)c1=O)NC1CCCCC1,17.9% (inactive)
11,CC(=O)C1=C(C)NC2=C(C(=O)CC(C)(C)C2)C1C (configuration not stated),-3.1% (inactive)
12,COc1ccc(NS(=O)(=O)c2ccc(O)c(C(=O)OCC(=O)NC3CCCCC3)c2)cc1,-3.84% (inactive)
13,COC(=O)C1=C(Nc2ccc(C)cc2)C=C(C)C(C(=O)OC)C1c1ccc(F)cc1 (configuration not stated),52.4% (active)
14,Cc1ccc(C(=O)c2ccc(N3CCN(C)CC3)c([N+](=O)[O-])c2)cc1,12.3% (inactive)
15,CCn1c(O)c(N=NC(=O)c2cccc(S(=O)(=O)N3CCCCC3)c2)c2ccccc21,3.18% (inactive)
16,COCCNC(=O)c1ccccc1NS(=O)(=O)c1ccc(C)c([N+](=O)[O-])c1,54.5% (active)
17,O=C(N/N=C/c1ccc(OCC2COCCO2)cc1)c1ccc(Br)cc1 (configuration not stated),40.5% (inactive)
18,S=C(Cc1ccc(Cl)cc1)N1CCOCC1,1.84% (inactive)
19,COc1ccccc1CNCc1cccs1,7.82% (inactive)
20,Cc1ccc(-n2ncc3c(=O)n(-c4ccc(C)c(C)c4)c(-c4ccco4)nc32)cc1,51.5% (active)
21,O=C(N/N=C/c1ccc([N+](=O)[O-])o1)c1cccc(S(=O)(=O)N2CCOCC2)c1,99.2% (active)
22,O=C(CSc1ccc(-c2ccc(F)cc2)nn1)Nc1ccc2c(c1)OCCO2,-7% (inactive)
